Assay outcomes (PubChem)
This is a sample that favours compounds with a hit; in the whole collection about 1.3% have one here.
MCL1-BIM inh – MCL1-BIM-BH3 interaction inhibition (human). Q07820. GST-MCL1 / FITC-Bim-BH3 fluorescence polarization. inhibition, % at 10.9 µM. hit rate 0.68% among 320,000. AID 2057;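 active = inhibition above the mean inhibition of all tested compounds plus 3 SD, set per campaign, cut at about 40% in these data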;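 note: higher means more loss of mP so more displacement of Bim peptide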
EBV gp42 block – inhibitors of Epstein-Barr virus glycoprotein 42; Q1HVG2; Fluorescence polarization binding assay, mP read-out; inhibition, % (tested at 21.74 µM); hit rate 0.42% among 220,000; in the data active = inhibition above about 50%
BCLXL inh – blocks human Bcl-xL binding to Bim BH3 peptide; GST-Bcl-xL / FITC-Bim BH3 peptide fluorescence polarization; inhibition, % at 10.9 µM; hit rate 0.7% among 320,000; AID 2129;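 active = inhibition above the mean of all tested compounds plus 3 SD, cutoff set per campaign, cut at about 30% in these data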;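 note: inhibitors lower millipolarization by displacing the labeled peptide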
MEX-5 binding – C. elegans MEX-5 TCR-2 RNA binding activity. MEX-5/FITC-TCR2 RNA binding, fluorescence polarization; stronger effect = lower value. hit rate 0.38% among 300,000. Q9XUB2. activity score (negative = inhibition of binding), % at 10 µM;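 active = inhibition past about -25% in most replicates, and total fluorescence under double the plate's negative control median, limit read from the data; inconclusive = replicates evenly split on the limit, or fluorescence at least double controls; inactive = too little inhibition in most replicates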
Target sequence (Q9XUB2 whole entry, looked up): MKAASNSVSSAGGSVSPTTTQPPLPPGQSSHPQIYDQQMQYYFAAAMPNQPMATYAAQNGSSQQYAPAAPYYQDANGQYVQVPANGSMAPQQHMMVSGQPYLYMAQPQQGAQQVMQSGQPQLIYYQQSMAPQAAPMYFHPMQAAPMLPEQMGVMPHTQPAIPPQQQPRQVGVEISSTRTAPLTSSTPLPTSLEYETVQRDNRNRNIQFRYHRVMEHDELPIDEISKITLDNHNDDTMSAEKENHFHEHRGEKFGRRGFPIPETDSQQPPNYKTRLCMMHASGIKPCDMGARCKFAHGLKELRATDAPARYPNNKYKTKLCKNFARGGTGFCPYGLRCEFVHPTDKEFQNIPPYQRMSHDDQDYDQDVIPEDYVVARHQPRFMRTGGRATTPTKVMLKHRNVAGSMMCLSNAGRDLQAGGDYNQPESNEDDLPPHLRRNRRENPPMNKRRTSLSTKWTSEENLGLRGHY
GLD-1 RNA inh – GLD-1-TGE RNA interaction inhibition (C. elegans); Q17339; purified GLD-1 + fluorescein TGE RNA, fluorescence polarization; inhibition, % at 5.96 µM; hit rate 0.44% among 320,000; AID 2280;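 active = percent inhibition above a per-plate cutoff, the plate mean of test compounds plus 3 SD, cut at about 30% in these data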
BCLXL inh confirm – Bcl-xL (human) inhibition, MCL1 counter-screen confirmation; shares compounds with MCL1-BIM inh; GST-Bcl-xL / FITC-Bim BH3 peptide FP binding; inhibition, % at 10.9 µM; hit rate 54% among 1,700; AID 2166;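 active = inhibition above a cutoff equal to the mean inhibition of all tested compounds plus 3 SD, cut at about 30% in these data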
MCL1 BIM confirm – confirmation of human MCL1 and BIM-BH3 interaction inhibitors. GST-MCL1 / FITC-Bim-BH3 fluorescence polarization. inhibition, % at 10.9 µM. AID 2168. hit rate 61% among 1,700. shares compounds with MCL1-BIM inh;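 active = inhibition above the average of all tested compounds plus 3 SD, cut at about 40% in these data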
Numbers stand for hits; 0 = inactive; ? = inconclusive; - = no result given; + = active, no number.

SMILES	MCL1-BIM inh	EBV gp42 block	BCLXL inh	MEX-5 binding	GLD-1 RNA inh	BCLXL inh confirm	MCL1 BIM confirm
O=C(C1CCCN(CCCc2ccccc2)C1)N1CCCCCC1 (stereo unspecified)	0	0	0	0	0	-	-
O=C1C=CC(=O)N1c1cccc(-c2ccccc2)c1	0	0	0	0	0	-	-
Cc1cc(/C=C2\SC(=S)N(C)C2=O)c(C)n1-c1cccc(O)c1	0	0	0	0	0	-	-
O=C1c2cccc3c([N+](=O)[O-])ccc(c23)C(=O)N1c1ccc(Cl)cn1	139	80	120	0	103	82	105
CC(C)c1ccccc1NCC(=O)N1CCN(Cc2ccccc2)CC1	0	-	0	0	0	-	-
COc1ccccc1N1C(=O)c2cccc3c(N(C)CCO)ccc(c23)C1=O	+	-	183	0	172	128	152
NC(=O)c1ccc(NC(=O)C2CCCC2)cc1	0	-	0	0	0	-	-
Cc1cc(Cl)ccc1OCC(=O)N/N=C1\CC2C=CCC12 (stereo unspecified)	0	0	0	0	0	-	-
N#Cc1ccc(Oc2cccc3cccnc23)c([N+](=O)[O-])c1	177	-	150	0	125	33	51
COc1cc(C2C3CN(C)CC=C3C(C#N)=C(N)C2(C#N)C#N)ccc1OC(C)C (stereo unspecified)	66	0	60	-30	0	0	0
Cc1ccc(N=C2CSC(=O)N2)cc1	0	0	0	0	0	-	-
CCN1C=CC2=C(C#N)C(N)C(C#N)(C#N)C(c3ccccc3C(F)(F)F)C2C1 (stereo unspecified)	110	0	106	-32	76	50	64
COc1cccc(CN2C(=O)c3cccc(N)c3C2=O)c1	58	59	50	0	44	33	53
CC1CCc2c(C(=O)Nc3ccc(N4CCOCC4)cc3)csc2C1 (stereo unspecified)	0	0	0	0	0	-	-
O=c1[nH]c(-[n+]2ccccc2)c(/C=N/N=C(\[O-])c2ccccc2)s1	0	0	0	0	0	-	-
Cc1ccc(C(=O)N/C(=C\c2ccc(-c3ccccc3[N+](=O)[O-])o2)C(=O)NCCN(C)C)cc1	66	-	56	0	0	0	0
COc1[nH]c(/N=C/c2ccccc2)c(C#N)c1C#N	194.0	0	160.3	-59.5	159.1	50.1	40.2
Nc1ccc2nc(-c3ccccc3)c(-c3ccccc3)nc2c1	60	-	49	-40	73	63	54
O=[n+]1c2c(n([O-])c3cc(F)c(N4CCCC4)cc31)CCC2	+	-	191	?	161	186	+
N=C1CCC(=N)c2c1c(O)c1ccccc1c2O	150	69	125	0	107	119	144
Fc1ccc(OCc2nnc(-c3ccccc3Br)o2)c(Cl)c1	0	-	0	0	0	-	-
CCN(CC)C(=O)CSc1nc2ccccc2c(=O)n1-c1cccc(OC)c1	0	0	0	0	0	-	-
Cc1ccccc1N1C(=O)c2cccc3c(N(C)CCO)ccc(c23)C1=O	+	126	181	?	167	121	157
Cc1cc(=O)c2c([nH]1)c(C)cc1[nH]c(C)c(C)c12	99.9	-	100.7	-	67.9	0	0
Cc1noc(C)c1Cn1nc(C(=O)O)c2ccccc2c1=O	0	0	0	0	0	-	-
SMILES	MCL1-BIM inh	EBV gp42 block	BCLXL inh	MEX-5 binding	GLD-1 RNA inh	BCLXL inh confirm	MCL1 BIM confirm
CC1(C)CC(=O)C2=C(C1)OC(N)=C(C#N)[C@@H]2c1ccccc1[N+](=O)[O-]	194.3	54.0	163.2	-68.0	112.9	35.5	45.5
Cc1ccc2c(CC(=O)NC3CCS(=O)(=O)C3)coc2c1C (stereo unspecified)	0	-	0	0	0	-	-
CCc1cc(C(=O)Nc2ccc(OC)nc2)sc1C	118	-	111	-58	85	108	130
C/C(N)=C(/C#N)C(=O)CSc1nc2ccccc2n1CC(C)C	0	0	0	0	0	-	-
COc1ccc(N=Nc2[nH]c3ccc(C)cc3c2O)cc1	0	0	0	0	0	-	-
CCOC(=O)CN(C(=O)c1ccccc1[N+](=O)[O-])C(C)(C)C	0	0	0	0	0	-	-
